Each structure is given as a SMILES string. Records with an inconclusive call do not appear. Calls of active or inactive are those of the source. How the source made its calls, unless noted: active means hit-call score of the fitted dose curve at least 0.9, where 1 is the maximum; inactive means score below 0.9.

Outcome and AC50 data for eleven molecules are collected here from PubChem BioAssay (EPA / NIEHS).

Experiment [1] can be described thus: ATG_NFI_CIS: Attagene CIS-FACTORIAL HepG2 Assay for human Nuclear Factor I (NFI) (AID 2282989). As to conditions: HepG2 cis-regulatory reporter, NFI response element transcription; actives raise or lower the signal. In outline:
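Reporter transcripts were measured by RT-PCR with fluorescent primer extension and capillary electrophoresis 24 h post-treatment. HepG2 cells carried transiently transfected cis-regulated reporter constructs reporting endogenous factor activity; gain or loss fitted against DMSO baseline.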

Experiment [2] deals with Myc proto-oncogene protein (Homo sapiens) (UniProt P01106). As to the kind of experiment: ATG_Myc_CIS: Attagene CIS-FACTORIAL HepG2 Assay for human Myelocytomatosis (Myc) Proto-Oncogene Transcription Factor (AID 2282990). The settings on record: HepG2, Attagene cis-reporter transcription factor activity; actives raise or lower the signal. In outline: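 After 24 h chemical treatment of HepG2 cells carrying multiplexed cis-regulated reporter constructs, reporter transcripts quantified by RT-PCR and capillary electrophoresis of fluorescent fragments. Gain or loss fitted against DMSO baseline.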

Experiment [3] can be described thus: ATG_NF_kB_CIS: Attagene CIS-FACTORIAL HepG2 Assay for human Nuclear Factor Kappa B (NF-kB) (AID 2282991). The settings on record: HepG2 Attagene cis-factorial NF-kB reporter mRNA; actives raise or lower the signal. In a few lines:
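Endpoint from a 52-component multiplexed HepG2 reporter panel: cis-regulated transcription units transiently transfected, 24 h dosing, reporter mRNA quantified by RT-PCR and capillary electrophoresis, scored as increase or decrease against DMSO.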

A short description of experiment [4]: ATG_NRF2_ARE_CIS: Attagene CIS-FACTORIAL HepG2 Assay for human Nuclear Factor Erythroid 2 Related Factor 2 (NFR2) response to Antioxidant Response Elements (ARE) (AID 2282992). As to conditions: HepG2 Attagene ARE/NRF2 reporter, transcription factor activity; actives raise or lower the signal. In outline: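 Endogenous transcription factor activity read out as reporter transcript levels (RT-PCR plus capillary electrophoresis, fluorescence) in transiently transfected HepG2 cells. Measured at 24 h after dosing; gain or loss of signal fitted versus DMSO.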

Experiment [5] can be described thus: ATG_Oct_MLP_CIS: Attagene CIS-FACTORIAL HepG2 Assay for human Octamer-Binding Transcription Factor (Oct) (AID 2282993). As to conditions: HepG2 Attagene cis-factorial Oct reporter, mRNA; actives raise or lower the signal. In a few lines: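 Readout is reporter transcript level from RT-PCR with fluorescent primer extension and capillary electrophoresis, fitted in both directions against DMSO. Transfected HepG2 reporter units report endogenous factor activity after 24 h dosing.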

Experiment [6] deals with Cellular tumor antigen p53 (Homo sapiens) (UniProt P04637). Kind of experiment: ATG_p53_CIS: Attagene CIS-FACTORIAL HepG2 Assay for human p53 Transcription Factor (AID 2282994). As to conditions: HepG2 p53 cis-element reporter, Attagene mRNA; actives raise or lower the signal. In a few lines:
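Endogenous p53 activity read in transiently transfected HepG2 from a cis-element-driven reporter transcript after 24 h exposure. RNA reverse-transcribed, PCR-amplified, fluorescently labelled and sized by capillary electrophoresis; gain or loss fitted against DMSO baseline.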

Experiment [7] is described as follows: BSK_3C_uPAR: BioMAP Diversity Plus: 3C Assay for Urokinase-type plasminogen activator receptor (uPAR) Biomarker Activity (AID 2282998). As to conditions: BioMAP 3C HUVEC, uPAR biomarker ELISA; actives raise or lower the signal. In a few lines:
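Cell-surface uPAR on HUVEC (3C system) read by ELISA at 24 h post-treatment, with DMSO as baseline and fitting in both directions. Parallel cultures stained with SRB to flag overt cytotoxicity.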

Experiment [8] can be described thus: BSK_3C_VCAM1: BioMAP Diversity Plus: 3C Assay for Vascular cell adhesion molecule 1 (VCAM1) Biomarker Activity (AID 2282999). As to conditions: BioMAP 3C HUVEC, VCAM1 ELISA, cytokine-stimulated; actives raise or lower the signal. In outline:
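Activity fitted in both directions relative to DMSO, with ELISA measurement of the surface marker on primary HUVEC (3C) at 24 h post-treatment; parallel SRB staining (0.1% SRB, TCA-fixed, 560 nm) flagged overt cytotoxicity.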
In general terms: An ELISA detects its analyte on a solid surface through an enzyme-linked reagent.

Experiment [9] can be described thus: BSK_4H_Eotaxin3: BioMAP Diversity Plus: 4H Assay for Eotaxin 3 Biomarker Activity (AID 2283000).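 On Outcome: CCL26 protein level quantified by ELISA in parallel with SRB cytotoxicity check.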 As to conditions: primary human endothelial cells (HUVEC); actives raise or lower the signal. In a few lines:
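Eotaxin-3 (CCL26) levels were measured by ELISA in HUVEC primary cultures 24 h post-dosing. Gain or loss of signal was fitted in both directions, with DMSO serving as baseline and negative control.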

Read-out in experiment [10]: Intercellular Adhesion Molecule 1 (ICAM1), ICAM1 (gene 3383)
As to the kind of experiment: BSK_3C_ICAM1: BioMAP Diversity Plus: 3C Assay for Intercellular Adhesion Molecule 1 (ICAM1) Biomarker Activity (AID 2283003). As to conditions: primary human endothelial cells (HUVEC); actives raise or lower the signal. In outline:
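Chemicals are dosed onto primary human umbilical vein endothelium (3C system). After 24 h, ICAM-1 is measured by ELISA, and responses are fitted bidirectionally relative to DMSO.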

The target in experiment [11] is human Peroxisome Proliferator-activated Receptor alpha (PPARa), PPARA (gene 5465) (UniProt Q07869). As to the kind of experiment: ATG_PPARa_TRANS: Attagene TRANS-FACTORIAL HepG2 Assay for human Peroxisome Proliferator-activated Receptor alpha (PPARa) (AID 2283001; active means hit-call score of the fitted dose curve at least 0.9, where 1 is the maximum;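 on AC50: potency for gain of reporter signal over DMSO so agonist or activator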). In outline: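 Reporter transcripts quantified by RT-PCR plus capillary electrophoresis after 24 h treatment, fitted upward relative to DMSO. Cells: human HepG2 transiently carrying multiple GAL4-UAS reporter units driven by NR-Gal4 chimeras.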

For experiment [12], the target named is human Peroxisome Proliferator-activated Receptor delta (PPARd), PPARD (gene 5467) (UniProt Q03181). As to the kind of experiment: ATG_PPARd_TRANS: Attagene TRANS-FACTORIAL HepG2 Assay for human Peroxisome Proliferator-activated Receptor delta (PPARd) (AID 2283002; active means hit-call score of the fitted dose curve at least 0.9, where 1 is the maximum). In outline: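 Read-out is induced reporter mRNA, quantified by RT-PCR with fluorescent labelling and capillary electrophoresis after 24 h dosing. Cells are HepG2 transiently carrying multiple GAL4-UAS reporter units driven by exogenous NR-GAL4 chimeras; DMSO serves as baseline.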

The nature of experiment [13]: BSK_3C_TissueFactor: BioMAP Diversity Plus: 3C Assay for Tissue Factor Biomarker Activity (AID 2282997). As to conditions: BioMAP 3C HUVEC, tissue factor biomarker readout; actives raise or lower the signal. In a few lines: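 Tissue Factor measured by ELISA, 24 h after treatment of primary HUVEC in the BioMAP 3C setting.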
Experiment [14] has as its target Peroxisome proliferator-activated receptor gamma (Homo sapiens) (UniProt P37231). As to the kind of experiment: ATG_PPARg_TRANS: Attagene TRANS-FACTORIAL HepG2 Assay for human Peroxisome Proliferator-activated Receptor-gamma (PPARg) (AID 2283007; active means hit-call score of the fitted dose curve at least 0.9, where 1 is the maximum). In outline:
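Endpoint reflects upward reporter mRNA change versus DMSO controls. Setup: transiently transfected HepG2, GAL4-UAS reporters driven by chimeric NR-Gal4, 24 h incubation, RT-PCR with capillary electrophoresis read-out.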

In experiment [15] the target is human RAR-related Orphan Receptor beta (RORb), RORB (gene 6096) (UniProt Q92753). Kind of experiment: ATG_RORb_TRANS: Attagene TRANS-FACTORIAL HepG2 Assay for human RAR-related Orphan Receptor beta (RORb) (AID 2283010; active means hit-call score of the fitted dose curve at least 0.9, where 1 is the maximum). In outline: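 Transfect HepG2 with multiple GAL4-UAS reporter transcription units; dose chemicals for 24 h; isolate RNA, reverse-transcribe and PCR-amplify reporter sequences; label, digest and resolve fragments by capillary electrophoresis; fit increases relative to DMSO.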

Experiment [16] addresses human RAR-related Orphan Receptor gamma (RORg), RORC (gene 6097) (UniProt P51449). As to the kind of experiment: ATG_RORg_TRANS: Attagene TRANS-FACTORIAL HepG2 Assay for human RAR-related Orphan Receptor gamma (RORg) (AID 2283011; active means hit-call score of the fitted dose curve at least 0.9, where 1 is the maximum). In outline: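 HepG2 cells transiently transfected with GAL4-UAS reporter units and chimeric RORg-Gal4 construct; after 24 h chemical exposure, reporter mRNA measured by RT-PCR with fluorescent capillary electrophoresis, gain of signal fitted against DMSO.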

For experiment [17], the target named is Nuclear receptor subfamily 1 group I member 2 (Homo sapiens) (UniProt O75469). Kind of experiment: ATG_PXR_TRANS: Attagene TRANS-FACTORIAL HepG2 Assay for human Pregnane X Receptor (PXR) (AID 2283008; active means hit-call score of the fitted dose curve at least 0.9, where 1 is the maximum). In outline:
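Transactivation by exogenous PXR–GAL4 fusion measured as reporter transcript induction after 24 h compound treatment of transfected human HepG2 cells. Read-out via RT-PCR and capillary electrophoresis of labelled fragments, fitted upward relative to DMSO.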

The target in experiment [18] is Retinoic acid receptor alpha (Homo sapiens) (UniProt P10276). As to the kind of experiment: ATG_RARa_TRANS: Attagene TRANS-FACTORIAL HepG2 Assay for human Retinoic Acid Receptor alpha (RARa) (AID 2283005; active means hit-call score of the fitted dose curve at least 0.9, where 1 is the maximum). In outline: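 Reporter transcripts, measured by RT-PCR with fluorescent labeling and capillary electrophoresis after 24 h dosing, reflect activity of an exogenous human RARa–GAL4 fusion in transiently transfected HepG2. Fitted for increase relative to DMSO.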

The target in experiment [19] is human Retinoic Acid Receptor gamma (RARg), RARG (gene 5916) (UniProt P13631). As to the kind of experiment: ATG_RARg_TRANS: Attagene TRANS-FACTORIAL HepG2 Assay for human Retinoic Acid Receptor gamma (RARg) (AID 2283009; active means hit-call score of the fitted dose curve at least 0.9, where 1 is the maximum). In outline:
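TRANS format measured activity of exogenous NR-GAL4 fusion (RARg) in transfected HepG2 liver cells after 24 h dosing. Induced reporter RNA was detected by RT-PCR/capillary electrophoresis fluorescence, analysed in the positive direction against DMSO.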

Sequence of human Peroxisome Proliferator-activated Receptor delta (PPARd), PPARD (gene 5467) (Q03181 whole entry, looked up, the tested form may be a part): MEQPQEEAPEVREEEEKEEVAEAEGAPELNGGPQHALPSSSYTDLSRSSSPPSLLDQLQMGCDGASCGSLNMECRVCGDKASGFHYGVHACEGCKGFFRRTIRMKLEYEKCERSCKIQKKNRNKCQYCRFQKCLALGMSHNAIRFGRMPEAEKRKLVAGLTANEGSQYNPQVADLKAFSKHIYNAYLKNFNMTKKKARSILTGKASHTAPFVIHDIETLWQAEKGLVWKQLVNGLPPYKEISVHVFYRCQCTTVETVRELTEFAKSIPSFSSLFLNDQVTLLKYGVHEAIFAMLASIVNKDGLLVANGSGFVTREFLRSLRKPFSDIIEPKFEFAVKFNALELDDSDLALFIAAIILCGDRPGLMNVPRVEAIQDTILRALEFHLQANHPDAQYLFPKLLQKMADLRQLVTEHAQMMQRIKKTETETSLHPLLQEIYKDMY
Sequence of Nuclear receptor subfamily 1 group I member 2 (Homo sapiens) (O75469 whole entry, looked up, the tested form may be a part): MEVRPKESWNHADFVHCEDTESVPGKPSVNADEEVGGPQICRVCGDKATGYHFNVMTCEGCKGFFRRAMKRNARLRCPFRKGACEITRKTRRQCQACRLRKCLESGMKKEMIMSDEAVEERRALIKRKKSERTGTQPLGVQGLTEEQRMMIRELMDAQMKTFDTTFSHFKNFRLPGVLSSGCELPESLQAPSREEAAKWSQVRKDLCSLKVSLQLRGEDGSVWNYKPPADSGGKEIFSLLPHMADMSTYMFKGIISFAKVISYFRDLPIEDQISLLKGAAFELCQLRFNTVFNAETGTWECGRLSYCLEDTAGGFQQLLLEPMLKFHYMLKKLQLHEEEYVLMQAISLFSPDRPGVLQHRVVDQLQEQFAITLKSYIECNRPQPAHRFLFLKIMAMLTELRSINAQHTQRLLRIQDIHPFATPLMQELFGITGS
Sequence of Myc proto-oncogene protein (Homo sapiens) (P01106 whole entry, looked up, the tested form may be a part): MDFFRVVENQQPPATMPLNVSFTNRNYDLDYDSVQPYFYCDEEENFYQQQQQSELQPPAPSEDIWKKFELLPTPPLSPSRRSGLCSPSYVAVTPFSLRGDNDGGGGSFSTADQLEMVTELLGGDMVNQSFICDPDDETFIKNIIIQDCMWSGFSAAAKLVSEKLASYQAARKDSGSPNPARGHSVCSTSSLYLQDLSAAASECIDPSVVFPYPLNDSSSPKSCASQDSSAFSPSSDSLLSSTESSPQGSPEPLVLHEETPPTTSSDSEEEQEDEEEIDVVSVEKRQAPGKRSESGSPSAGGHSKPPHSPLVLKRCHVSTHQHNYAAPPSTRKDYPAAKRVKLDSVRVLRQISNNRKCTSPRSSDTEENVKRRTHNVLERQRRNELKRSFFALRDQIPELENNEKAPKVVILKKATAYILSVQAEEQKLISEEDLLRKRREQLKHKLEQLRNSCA
Sequence of human Peroxisome Proliferator-activated Receptor alpha (PPARa), PPARA (gene 5465) (Q07869 whole entry, looked up, the tested form may be a part): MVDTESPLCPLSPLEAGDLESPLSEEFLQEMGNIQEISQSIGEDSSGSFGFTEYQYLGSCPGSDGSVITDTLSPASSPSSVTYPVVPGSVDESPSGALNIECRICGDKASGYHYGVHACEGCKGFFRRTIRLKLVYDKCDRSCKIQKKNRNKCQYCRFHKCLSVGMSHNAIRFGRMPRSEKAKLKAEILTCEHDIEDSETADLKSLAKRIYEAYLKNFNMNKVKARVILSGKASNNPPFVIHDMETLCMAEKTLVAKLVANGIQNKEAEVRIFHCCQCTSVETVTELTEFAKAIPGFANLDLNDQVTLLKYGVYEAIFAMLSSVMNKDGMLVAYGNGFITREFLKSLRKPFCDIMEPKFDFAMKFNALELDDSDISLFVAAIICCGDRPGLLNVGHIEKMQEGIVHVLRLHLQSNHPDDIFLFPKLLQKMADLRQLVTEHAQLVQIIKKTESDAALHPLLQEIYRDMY
Sequence of Peroxisome proliferator-activated receptor gamma (Homo sapiens) (P37231 whole entry, looked up, the tested form may be a part): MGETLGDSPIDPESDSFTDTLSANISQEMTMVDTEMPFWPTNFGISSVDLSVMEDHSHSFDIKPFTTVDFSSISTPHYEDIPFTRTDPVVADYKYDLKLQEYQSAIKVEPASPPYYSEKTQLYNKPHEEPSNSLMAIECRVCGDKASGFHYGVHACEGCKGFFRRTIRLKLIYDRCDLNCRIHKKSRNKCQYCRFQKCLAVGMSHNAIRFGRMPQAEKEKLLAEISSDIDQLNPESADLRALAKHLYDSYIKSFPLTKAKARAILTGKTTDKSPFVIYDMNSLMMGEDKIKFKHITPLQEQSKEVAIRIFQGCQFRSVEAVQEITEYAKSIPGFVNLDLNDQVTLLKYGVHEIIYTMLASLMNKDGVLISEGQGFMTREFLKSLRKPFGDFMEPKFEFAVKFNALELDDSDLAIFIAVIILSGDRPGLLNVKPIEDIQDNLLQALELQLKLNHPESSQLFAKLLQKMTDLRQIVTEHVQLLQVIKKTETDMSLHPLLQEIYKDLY
Sequence of Cellular tumor antigen p53 (Homo sapiens) (P04637 whole entry, looked up): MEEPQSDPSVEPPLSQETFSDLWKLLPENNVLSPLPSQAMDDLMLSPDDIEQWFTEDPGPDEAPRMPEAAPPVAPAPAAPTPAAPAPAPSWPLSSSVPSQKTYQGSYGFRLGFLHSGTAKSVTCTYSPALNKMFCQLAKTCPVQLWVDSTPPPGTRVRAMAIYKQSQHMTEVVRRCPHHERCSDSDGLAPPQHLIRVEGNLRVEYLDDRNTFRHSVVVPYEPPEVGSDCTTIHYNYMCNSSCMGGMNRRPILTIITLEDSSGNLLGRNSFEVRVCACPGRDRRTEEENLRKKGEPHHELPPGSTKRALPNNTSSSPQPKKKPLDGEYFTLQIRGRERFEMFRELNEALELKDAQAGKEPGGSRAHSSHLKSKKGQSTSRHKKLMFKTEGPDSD
Sequence of human RAR-related Orphan Receptor beta (RORb), RORB (gene 6096) (Q92753 whole entry, looked up, the tested form may be a part): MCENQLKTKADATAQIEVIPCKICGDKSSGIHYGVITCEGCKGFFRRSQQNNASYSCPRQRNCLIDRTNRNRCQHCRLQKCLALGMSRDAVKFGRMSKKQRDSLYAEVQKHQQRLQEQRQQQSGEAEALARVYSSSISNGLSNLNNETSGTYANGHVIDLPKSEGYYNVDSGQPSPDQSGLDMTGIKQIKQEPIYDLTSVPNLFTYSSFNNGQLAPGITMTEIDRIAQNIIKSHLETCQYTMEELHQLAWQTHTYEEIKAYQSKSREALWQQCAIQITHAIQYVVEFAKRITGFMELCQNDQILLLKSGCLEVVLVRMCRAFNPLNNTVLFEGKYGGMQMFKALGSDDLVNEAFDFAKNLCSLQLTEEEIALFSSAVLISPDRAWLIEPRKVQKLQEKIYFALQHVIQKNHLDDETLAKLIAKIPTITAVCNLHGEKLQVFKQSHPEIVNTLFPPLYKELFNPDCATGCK
Sequence of human RAR-related Orphan Receptor gamma (RORg), RORC (gene 6097) (P51449 whole entry, looked up, the tested form may be a part): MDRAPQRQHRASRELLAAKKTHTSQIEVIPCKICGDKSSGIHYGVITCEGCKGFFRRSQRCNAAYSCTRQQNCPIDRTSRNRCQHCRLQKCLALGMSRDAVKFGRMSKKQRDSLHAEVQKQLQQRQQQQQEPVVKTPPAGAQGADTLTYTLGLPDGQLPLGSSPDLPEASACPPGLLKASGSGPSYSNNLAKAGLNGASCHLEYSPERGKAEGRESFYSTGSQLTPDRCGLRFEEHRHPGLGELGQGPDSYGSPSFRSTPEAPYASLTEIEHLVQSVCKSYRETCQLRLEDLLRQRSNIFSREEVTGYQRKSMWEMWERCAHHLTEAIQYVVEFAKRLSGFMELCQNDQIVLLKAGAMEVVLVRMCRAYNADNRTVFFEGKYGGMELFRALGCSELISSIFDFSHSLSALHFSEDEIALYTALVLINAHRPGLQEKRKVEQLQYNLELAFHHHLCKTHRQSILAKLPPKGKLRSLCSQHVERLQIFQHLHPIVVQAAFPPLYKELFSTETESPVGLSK
Sequence of human Retinoic Acid Receptor gamma (RARg), RARG (gene 5916) (P13631 whole entry, looked up, the tested form may be a part): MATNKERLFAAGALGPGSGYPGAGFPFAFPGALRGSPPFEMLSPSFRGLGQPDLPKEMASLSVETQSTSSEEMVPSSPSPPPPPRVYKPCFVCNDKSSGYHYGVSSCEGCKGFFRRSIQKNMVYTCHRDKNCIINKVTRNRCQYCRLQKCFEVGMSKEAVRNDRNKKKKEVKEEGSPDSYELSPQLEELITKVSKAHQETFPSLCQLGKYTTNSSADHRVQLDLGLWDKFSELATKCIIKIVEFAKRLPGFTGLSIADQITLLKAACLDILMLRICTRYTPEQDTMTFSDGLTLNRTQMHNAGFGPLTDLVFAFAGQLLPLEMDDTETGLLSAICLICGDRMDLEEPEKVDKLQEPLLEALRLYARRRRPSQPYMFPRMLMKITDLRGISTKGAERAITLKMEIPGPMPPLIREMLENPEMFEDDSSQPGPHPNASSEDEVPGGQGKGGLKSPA
Sequence of Retinoic acid receptor alpha (Homo sapiens) (P10276 whole entry, looked up, the tested form may be a part): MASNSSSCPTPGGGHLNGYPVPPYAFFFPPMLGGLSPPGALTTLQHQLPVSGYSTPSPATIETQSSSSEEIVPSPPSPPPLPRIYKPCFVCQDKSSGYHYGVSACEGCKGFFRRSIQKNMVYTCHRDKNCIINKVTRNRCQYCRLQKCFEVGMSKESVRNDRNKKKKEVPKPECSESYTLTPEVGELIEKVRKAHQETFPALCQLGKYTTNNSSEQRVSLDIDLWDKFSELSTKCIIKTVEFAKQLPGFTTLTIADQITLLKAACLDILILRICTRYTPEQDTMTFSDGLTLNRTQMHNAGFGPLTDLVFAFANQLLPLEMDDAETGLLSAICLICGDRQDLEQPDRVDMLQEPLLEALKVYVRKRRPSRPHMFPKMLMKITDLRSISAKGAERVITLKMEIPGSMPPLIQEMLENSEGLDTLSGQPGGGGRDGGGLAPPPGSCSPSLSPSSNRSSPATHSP

What is called AC50 is the midpoint of the concentration-response curve, whichever way the signal moves. As to `CN(CCOc1ccc(CC2SC(=O)NC2=O)cc1)c1ccccn1` (configuration not stated), the molecule was classed as inactive in [1], in [2], in experiment [3], in [5], in experiment [6] and in experiment [8]. Further, in experiment [10], the result was inactive. The AC50 is 15.1 µM (active) in experiment [4], 6.93 µM (active) in experiment [7] and 3.97 µM (active) in experiment [9].

As to `O=C(OCc1ccccc1)C(=O)OCc1ccccc1`, the molecule was called inactive in [1], in experiment [2], in experiment [3], in experiment [4], in experiment [5] and in experiment [6]. The molecule was classed as inactive in experiment [11] and in experiment [12].

Regarding `O=C(O)c1ccc([N+](=O)[O-])cc1`, the call in experiment [1], in experiment [2], in experiment [3], in experiment [4], in experiment [5] and in experiment [6] was inactive. Moreover, the result in [13], in [7], in experiment [8], in experiment [9] and in [10] was inactive.

As to `CCN(CC)c1ccc(C(=C2C=CC(=[N+](CC)CC)C=C2)c2ccc(S(=O)(=O)O)cc2S(=O)(=O)[O-])cc1`, the molecule was called inactive in experiment [1], in experiment [2], in experiment [3], in experiment [4], in [5] and in experiment [6]. In addition, the result in [11], in experiment [12], in [14], in [15] and in experiment [16] was inactive.

As for `CCc1c(C)cc(N)c(CC)c1N`, the call in [1], in experiment [2], in experiment [3], in [4], in [5] and in experiment [6] was inactive. Also, the result in [7], in experiment [8], in [9], in experiment [11], in [10] and in experiment [16] was inactive. In addition, the AC50 in experiment [17] was 100 µM (active).

As to `COc1cc2ncnc(Nc3cccc(Cl)c3)c2cc1OC`, the outcome in [1], in experiment [2], in experiment [4], in [11], in [12] and in [14] was inactive. For the same molecule, the results for the AC50 in experiment [3], in experiment [5] and in experiment [6] were 40.8 µM (active), 25 µM (active) and 1.57 µM (active), respectively.

Turning to `CC(C=O)Cc1ccc(C(C)C)cc1` (configuration not stated), the molecule was called inactive in experiment [1], in [2], in experiment [3], in [4], in experiment [5] and in [6]. Further, the call in experiment [12] and in experiment [14] was inactive. The AC50 in [11] was 49.1 µM (active).

As for `O=C1CCCCCCCCCCOCCCCO1`, the molecule was classed as inactive in experiment [1], in [2], in experiment [3], in [5], in [6] and in experiment [12]. For the same molecule, the call in experiment [18], in [17], in [19] and in experiment [15] was inactive. Also, the values for the AC50 in experiment [4], in experiment [11] and in experiment [14] were 167 µM (active), 40 µM (active) and 59.3 µM (active), respectively.

Take `O=C1c2ccccc2C(=O)N1SC1CCCCC1`: the molecule was classed as inactive in experiment [1], in experiment [2], in [3], in experiment [5], in experiment [11] and in [12]. Also, in experiment [17], the outcome was inactive. In addition, the AC50 in experiment [4] is 65.4 µM (active); in experiment [6] it was 167 µM (active).

As to `Nc1ccc(S(=O)(=O)O)c(N)c1`, the call in [1], in experiment [2], in experiment [3], in experiment [4], in experiment [5] and in experiment [6] was inactive. Further, in experiment [11], the molecule was classed as inactive.

As for `CCCCCOC(=O)CCC`, the molecule was classed as inactive in experiment [1], in experiment [2], in experiment [3], in experiment [4], in experiment [5] and in experiment [6]. The outcome in [11], in experiment [12], in experiment [14], in experiment [19], in experiment [15] and in experiment [16] was inactive.
